aSyn UTR inh: MLPCN primary screen, SNCA 5' untranslated region; alpha-synuclein 5'UTR reporter, inhibitor activity; inhibition, % (tested at 7.5 µM); hit rate 0.82% among 300,000; AID 1813, 2009; in the data active = inhibition above about 60%;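 also: H4 neuroglioblastoma cells stably carrying SNCA 5'UTR luciferase fusion; 0% = DMSO wells and 100% = positive control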
BaF3 tox: parental Ba/F3 cell viability inhibition, counter-screen for JAK2V617F inhibitor project, murine pro-B, CellTiter-Glo luminescence; inhibition, % at 5.6 µM; CellTiter-Glo ATP luminescence; AID 1486, 2009; hit rate 1.1% among 220,000;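 active = inhibition above a per-campaign cutoff, the mean inhibition of all tested compounds plus 3 SD, cut at about 27% in these data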;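 also: 0% = DMSO wells and 100% = JAK Inhibitor I control wells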
APP 5UTR inh: inhibitors of APP translation via 5'UTR reporter, primary screen, APP 5'UTR luciferase, SH-SY5Y cells | hit rate 0.82% among 190,000 | inhibition, % at 2 µM | SH-SY5Y APP 5'UTR-luciferase reporter, luminescence;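 active = inhibition above a set limit, derived from the sample mean plus 3 SD, cut at about 45% in these data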
Ba/F3 V617F tox: reduced viability of JAK2V617F-dependent Ba/F3 cells, primary screen, JAK2V617F inhibitor project, cell-based, Ba/F3 EpoR-JAK2V617F, luminescence; hit rate 1.1% among 220,000; AID 1446, 2008; ATP luminescence; inhibition, % at 5.6 µM;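 active = inhibition above the campaign mean plus 3 SD over all tested compounds, cut at about 24% in these data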;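 also: cytokine-independent growth of Ba/F3 cells driven by EpoR plus mutant JAK2; 0% = DMSO-treated cells and 100% = JAK inhibitor I control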
KLF5 inhibitor: KLF5 expression inhibitors, primary screen, DLD-1 cells, luminescence; AID 1700, 2009; DLD-1 KLF5 promoter-luciferase reporter; hit rate 0.23% among 290,000; inhibition, % at 5 µM;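 active = inhibition above a per-plate limit of that plate's mean compound inhibition plus 3 SD, cut at about 60% in these data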;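 also: 0% = DMSO wells and 100% = LY294002 at 200 µM; higher means less KLF5 promoter-driven luciferase light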
IEC-6 cytotox: cytotoxicity in IEC-6 intestinal epithelial cells, primary screen, cytotoxicity control for KLF5 inhibitor project, cell-based, luminescence | IEC-6 cytotoxicity, luminescence viability | inhibition, % at 5 µM | hit rate 0.78% among 290,000; in the data active = inhibition above about 22%;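 also: 0% = plate median of test compound wells and 100% = cytotoxic reference compound wells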
An asterisk follows results filed as active; x = not tested or not shown. An excerpt weighted towards active compounds, which were near 2.2% of everything screened.

SMILES | aSyn UTR inh | BaF3 tox | APP 5UTR inh | Ba/F3 V617F tox | KLF5 inhibitor | IEC-6 cytotox
CCOc1ccc(NS(=O)(=O)c2ccc(-c3cnc(C4CC4)o3)cc2)cc1 | -3.4 | x | x | x | -9.0 | 17.5
O=C(COc1ccc(F)cc1)N(Cc1ccc(Cl)cc1)C1CCS(=O)(=O)C1 (stereo unspecified) | 8.3 | x | x | x | -12.8 | -4.3
CN1Cc2c(N3CCOCC3)nc3sc(C#N)c(N)c3c2CC1(C)C | -15.9 | -1.3 | x | -0.8 | -7.3 | -0.2
C/C(CC(=O)Nc1cccc(Cl)c1Cl)=N\NC(=O)c1ccccc1N | -61.5 | 7.2 | -53.7 | -1.3 | -31.8 | 1.8
COc1ccccc1CN1CC(C(=O)N2CCC(C(=O)c3ccccc3)CC2)CCC1=O (stereo unspecified) | -41.7 | x | x | x | -17.3 | 16.2
O=C(CSc1nnc(COc2cccc3cccnc23)o1)N1CCc2ccccc21 | 52.5 | 94.4* | 6.7 | 0.3 | -15.2 | 0.7
CC(=O)c1cccc(NS(=O)(=O)c2cc3c(cc2C)N(C(C)=O)CCO3)c1 | 5.5 | x | x | x | -37.5 | -0.5
Cc1ccc(CSc2nnc(-c3ccc4c(c3)OCO4)o2)cc1 | -9.9 | 2.4 | -10.7 | -1.5 | 1.5 | -1.3
COc1nc(-c2ccccc2)nc(C)c1CC(=O)O | 24.0 | 3.7 | 9.0 | -0.2 | -43.0 | -2.9
N#Cc1c(NC(=O)CSc2ncn[nH]2)sc2c1CCCC2 | 84.1* | 5.5 | x | -1.4 | 5.7 | 4.7
Cc1csc(=Nc2cccnc2)n1CC1CCCCC1 | 11.3 | 15.6 | 15.9 | 9.6 | -14.1 | -6.9
COc1ccc(C(=O)c2ccc(Cl)cc2)cc1 | -38.3 | 5.7 | -2.1 | 1.4 | 1.9 | 7.7
C=CCOc1ccccc1CNc1cccc(F)c1 | -48.5 | 4.0 | 56.9* | 0.0 | -21.1 | -0.9
C=CCN(C(=O)c1csnn1)C(C(=O)NC1CCCC1)c1ccc(F)cc1 (stereo unspecified) | 17.0 | x | x | x | -4.2 | 0.4
Nc1ccc(N2CCCCC2)cc1N1CCCCC1 | 84.6* | 5.3 | 3.6 | 2.1 | -14.8 | 6.2
CN(C)Cc1ccccc1Sc1ccc2c(c1)CCCC2 | 104.3* | x | x | x | x | x
O=C1CS/C(=N\c2ccccn2)N1C1CCCCC1 | 22.1 | 95.6* | 0.9 | -2.0 | 1.5 | 1.3
CCN1CCN(Cc2ccc(NC(=O)c3ccc(C)c(/C=C/c4cnc(Nc5cc(N6CCNCC6)nc(C)n5)cn4)c3)cc2C(F)(F)F)CC1 | 110.2* | x | x | x | -7.3 | x
COc1ccc(/C=N\NC(=O)c2cccc(F)c2)cc1COc1ccccc1 | 88.0* | x | x | x | x | x
CCOC(=O)N1CCC(N2CCCC(CO)(Cc3cccc(Cl)c3)C2)CC1 (stereo unspecified) | -20.0 | 0.5 | 17.5 | 1.1 | 14.7 | 3.7
Cc1nn(C)c(C)c1CNC(=O)c1nn2c(c1Cl)NC(c1cccs1)CC2C(F)(F)F (stereo unspecified) | -11.1 | 32.2* | 3.0 | 15.3 | 14.0 | 3.5
O=C(Nc1cccs1)Nc1c(F)c(F)cc(F)c1F | -1.7 | 42.5* | -21.9 | 30.0* | -8.3 | 3.5
CC(NCc1ccccc1)C1COc2ccccc2O1 (stereo unspecified) | 8.9 | 2.4 | -18.6 | -1.0 | -24.8 | -7.2
COc1cccc(N2CC(C)Cn3c2nc2c3c(=O)[nH]c(=O)n2C)c1 (stereo unspecified) | 17.8 | x | x | x | -20.7 | 9.4
COc1ccc(C(=O)Nc2ccc3[nH]c(-c4cccc(OC)c4)cc(=O)c3c2)cc1 | -4.9 | 4.9 | 90.9* | -0.4 | 5.1 | 3.5
SMILES | aSyn UTR inh | BaF3 tox | APP 5UTR inh | Ba/F3 V617F tox | KLF5 inhibitor | IEC-6 cytotox
Cn1nc(CC(=O)Nc2ccc3c(c2)OCCO3)c2ccccc2c1=O | 15.9 | 53.0* | 4.7 | 48.2* | 17.5 | 8.2
CCn1c(SCC(=O)N2CC(C)OC(C)C2)nc2c([nH]c3ccccc32)c1=O (stereo unspecified) | 2.4 | x | x | x | -10.1 | 1.4
S=C(Nc1ccccc1)N1CCOCC1 | 18.1 | 5.0 | 0.7 | 1.1 | -16.8 | -1.1
CCc1ccc(/C(C)=N/NC(=O)CNC(=O)/C=C/c2ccco2)cc1 | -8.2 | x | x | x | x | x
COc1ccc(C2=NCC(CSc3nnc(-c4ccc5c(c4)OCO5)o3)S2)cc1 (stereo unspecified) | -14.8 | 50.6* | -1.0 | -0.7 | -15.6 | -1.3
COc1cc(/C=C/c2ccc3c(Br)cc(Br)c(O)c3n2)ccc1O | 65.4* | 1.5 | x | -5.2 | 17.2 | 1.1
CCOC(=O)C(C(=O)OCC)N(C#N)c1nc(N(C)C)nc(N(C)C)n1 | 17.7 | 5.3 | 0.3 | 5.3 | -27.0 | 7.4
CN1/C(=C\C(=O)c2cccnc2)C(C)(C)c2ccccc21 | -6.5 | 7.1 | -33.6 | -0.6 | 19.8 | -0.1
Cc1ccc(C(CNS(=O)(=O)c2ccc(Cl)cc2)N2CCN(C)CC2)cc1 (stereo unspecified) | -6.1 | x | x | x | x | x
COc1ccc(N(CC(=O)NCc2ccco2)C(=O)CNS(=O)(=O)c2ccc(Cl)cc2)cc1 | -5.7 | x | x | x | -22.8 | 0.7
O=C(N/N=C\c1c(O)ccc2ccccc12)c1ccc(S(=O)(=O)N2CCCCC2)cc1 | 114.4* | 8.9 | 85.8* | -3.2 | -9.2 | -3.9
CCCC(c1nnnn1Cc1ccc(OC)cc1)N1CCN(C(=O)c2ccco2)CC1 (stereo unspecified) | 1.6 | x | x | x | 4.7 | -3.8
Clc1ccc(COc2cccc(CNCc3ccncc3)c2)cc1 | 31.3 | 38.1* | -0.1 | 4.7 | -33.0 | 1.7
CC(C)(C)OC(=O)NCCCC[C@H](NC(=O)c1nc[nH]c1C(=O)N1CCN(C(=O)OC(C)(C)C)CC1)C(=O)OC(C)(C)C | 1.7 | -6.3 | -16.7 | 3.7 | -5.8 | 9.1
CC1=CC(C)(C)Nc2ccccc21 | 91.8* | 1.9 | -5.3 | -3.2 | 7.4 | 0.4
Cc1ccc(-c2csc(=Nc3cccnc3)n2CCCN2CCCC2=O)cc1C | 32.3 | 54.0* | 11.2 | 64.1* | 23.8 | -2.4
CCOc1cc(N2CCOCC2)c(OCC)cc1NC(=O)c1cc(-c2ccco2)nc2ccccc12 | 113.9* | 7.7 | 48.8* | 0.7 | -11.7 | 1.5
Cc1cc(/C=C2\Sc3ccccc3N2C)cc(C)[n+]1CC1CCCO1 (stereo unspecified) | x | 75.8* | -4.3 | 99.9* | -5.2 | 11.3
CN(C)CCCN(C(=O)CCc1ccccc1)c1nc2ccc(Cl)cc2s1 | 109.5* | 6.5 | 9.6 | -0.1 | -15.8 | 3.2
O=C(COc1ccc(/C=N/NC(=O)c2cc3ccccc3o2)cc1Cl)Nc1ccccc1 | 100.8* | 3.1 | -31.6 | -2.0 | -28.6 | -5.2
CCCCn1c(SCC(=O)N2c3ccccc3CCc3ccccc32)nc2c1c(=O)n(C)c(=O)n2C | 73.7* | 2.8 | -1.7 | 0.6 | -12.2 | -8.0
COc1cccc2c1C(=O)c1c(O)c3c(c(O)c1C2=O)C[C@](O)(C(C)=O)C[C@H]3O[C@@H]1C[C@@H](N)[C@@H](O)[C@@H](C)O1 | 111.2* | x | x | x | x | x
c1ccc2[nH]c(-c3cscn3)nc2c1 | -99.0 | 2.0 | -21.4 | -0.1 | -81.2 | -3.3
CC(=O)Nc1ncc(Cc2cccc(Cl)c2)s1 | 3.6 | 28.1* | 13.0 | 34.0* | 1.9 | -0.6
Cn1c(-c2ccccc2[N+](=O)[O-])[n+](C)c2ccccc21 | 15.8 | 57.9* | x | 57.4* | -32.1 | -2.2
CC(=O)c1c(C)[nH]c(C(=O)N2CCN(c3ccccn3)CC2)c1C | 7.7 | x | x | x | 0.6 | -1.1

Screening data: PubChem, several laboratories
